From PubChem BioAssay
DT40 TDP1 CPT = DT40-hTDP1 cell growth loss with CPT. chicken DT40 Tdp1-/-;hTDP1 cells + 20 nM CPT, ATP luminescence, 48 h. Potency, µM (highest dose often 46.2 µM), for inactives: at the top dose activity change, negative = growth inhibition, usual class: inhibitors. 12% of 420,000 active; note: nearly all actives have a fitted effect of over 55% in size
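Chicken DT40 Tdp1-/- cells stably complemented with human TDP1 were seeded at 400 cells/well in medium containing 20 nM camptothecin, exposed to pin-transferred compounds, and grown at 37 °C for at least 48 hr. Viability was read as ATP luminescence.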
DT40 TDP1 no CPT = qHTS for Inhibitors of human tyrosyl-DNA phosphodiesterase 1 (TDP1): qHTS in cells in absence of CPT. DT40 Tdp1-/- hTDP1 cells, no CPT, ATP luminescence, 48 h. Potency, µM (top dose mostly 46.2 µM), for the others: top-dose activity change, negative = growth inhibition, most hits filed as inhibitors. 15% of 420,000 active; note: nearly all actives have a fitted effect of over 55% in size
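Stably hTDP1-transfected Tdp1-null chicken DT40 cells were treated with library compounds minus camptothecin and grown for at least 48 hr at 37 °C, after which cellular ATP was quantified by luminescence.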
RORg inh = inhibitors of mouse ROR gamma transcriptional activity; Potency, µM (doses to about 53.6 µM), for the others: top-dose activity change, negative = inhibition, usual class: inhibitors; Drosophila S2 Gal4-RORgamma UAS-luciferase reporter, 20 h; P51450; AID 2551; 5.4% of 310,000 active; note: nearly all actives have a fitted effect of over 60% in size
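Compounds are pin-transferred onto Drosophila Schneider cells expressing a copper-inducible Gal4–ROR gamma transactivation domain fusion. After 1 hr, copper sulfate is added to 700 uM final; luciferase is read 20 hr later.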
TDP1 inh = blocks human tyrosyl-DNA phosphodiesterase 1 | Q9NUW8 | recombinant TDP1, AlphaScreen DNA substrate cleavage | Potency, µM (doses to about 130 µM), inactives show top-dose activity change, negative = inhibition, most hits filed as inhibitors | 0.28% of 350,000 active; note: nearly all actives have a fitted effect of over 40% in size
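E. coli-derived human Tdp1, 1 nM final. Cpd preinc 15 min RT; substrate 15 nM final, 5 min RT; AS bead mix 10 ug/ml final, 10 min RT. Signal loss = tyrosine-FITC cleavage. No-enzyme wells = max signal.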
VP16 counter = Gal4-VP16 reporter inhibition counter-screen; AID 2546; Drosophila S2 Gal4-VP16 UAS-luciferase, luminescence, 20 h; 3.5% of 310,000 active; Potency, µM (series often up to 53.6 µM), inactives show top-dose activity, negative = inhibition, actives largely listed as inhibitors;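 note: Gal4-VP16 expression switched on by copper sulfate through the metallothionein promoter; nearly all actives have a fitted effect of over 50% in size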
* hit, by the source's call; [ ] = dose if it differs, or a comment. This is a sample that favours compounds with a hit; in the whole collection about 19% have one here. Calls come from the whole dose curve; as a rule, active = well fitted curve in the direction sought with a large enough effect; inconclusive = small, poorly fitted or top-dose-only effect, or another doubt; inactive = no such curve, though single readings can be large; an effect the other way counts as inactive or inconclusive. % is set by controls: 0 for no effect and ±100 for the full control effect; potency is the fitted concentration of half-maximal effect.

Screening C=C(C)CSc1nc2c(c(=O)[nH]c(=O)n2C)n1CCC(C)C returned DT40 TDP1 CPT 15µM*, DT40 TDP1 no CPT 16µM*, RORg inh 0%, TDP1 inh -1% and VP16 counter -8%.
For CC(C)CNC(=O)NC(=O)COC(=O)c1cccc(NS(=O)(=O)c2ccc(F)c(F)c2)c1 the results were DT40 TDP1 CPT -27%, DT40 TDP1 no CPT inconclusive, RORg inh -104%, TDP1 inh 3% and VP16 counter inconclusive.
`CCOC(=O)C(Cc1ccccc1)NC(=O)Cn1nnc(-c2ccc(C)cc2)n1` (stereo not given) gave DT40 TDP1 CPT -30%, DT40 TDP1 no CPT -18% and TDP1 inh 2%.
For CC(CCn1cccn1)NC(=O)c1cc(COc2ccc(F)cc2Cl)on1 (stereo not given) the results were DT40 TDP1 CPT -21%, DT40 TDP1 no CPT 0%, RORg inh 20%, TDP1 inh -3% and VP16 counter 5%.
For CC(=O)N1CCN(c2ccc(NC(=O)c3ccc4c(c3)OCO4)cc2)CC1 the results were DT40 TDP1 CPT -13%, DT40 TDP1 no CPT -1%, RORg inh 25%, TDP1 inh -1% and VP16 counter 3%.
`O=C(Nc1ccc(CN2CCOCC2)cc1)c1cccc(-c2cc3ccccc3oc2=O)c1` gave DT40 TDP1 CPT 16µM*, DT40 TDP1 no CPT inconclusive, RORg inh 4%, TDP1 inh 5% and VP16 counter -1%.
For Cc1ccc(NC(=O)c2ccc(OC(=O)C(C)Oc3ccc(Cl)cc3C)cc2)cc1 (stereo not given) the results were DT40 TDP1 CPT -9%, DT40 TDP1 no CPT -12%, RORg inh -1%, TDP1 inh 3% and VP16 counter 6%.
CCn1c(=O)c2cc(C(=O)NCCOC)sc2c2ccccc21 was read as DT40 TDP1 CPT inconclusive, DT40 TDP1 no CPT inconclusive, RORg inh -3% and VP16 counter 7%.
`CCN(CC)C(=O)C1CCCN(C(=O)c2ccc3nc(-c4cccc(OC)c4)oc3c2)C1` (stereo not given) gave DT40 TDP1 CPT 23µM* and DT40 TDP1 no CPT 12µM*.
Screening C#CCSc1nncn1C(=O)/C=C/c1ccccc1 returned DT40 TDP1 CPT 13µM*, DT40 TDP1 no CPT inconclusive, RORg inh -25%, TDP1 inh 2% and VP16 counter -5%.
CCOC(=O)NNC1CC(=O)N(c2ccc(OC)cc2)C1=O (stereo not given) was read as DT40 TDP1 CPT 9%, DT40 TDP1 no CPT -5%, RORg inh -8%, TDP1 inh 6% and VP16 counter -9%.
Screening Cc1cccc(C(=O)N2c3ncnn3C3(CCCCC3)[C@@H]3CCCC[C@@H]32)c1 returned DT40 TDP1 CPT inconclusive, DT40 TDP1 no CPT 23µM* and TDP1 inh 6%.
O=C(NCCc1ccccn1)c1ccc2nc(Cc3ccccc3F)oc2c1 was read as DT40 TDP1 CPT inconclusive, DT40 TDP1 no CPT -19%, RORg inh 41%, TDP1 inh 4% and VP16 counter 20%.
C=CCNC(=O)/C(C#N)=C/c1c(C)nn(-c2ccc(Cl)cc2)c1Cl was read as DT40 TDP1 CPT inconclusive, DT40 TDP1 no CPT 23µM*, RORg inh inconclusive, TDP1 inh 5% and VP16 counter inconclusive.
`COC(=O)CCCC(=O)N1CCCC(C(=O)c2ccc(OC)cc2C)C1` (stereo not given) gave DT40 TDP1 CPT 6%, DT40 TDP1 no CPT 0%, RORg inh 18%, TDP1 inh 3% and VP16 counter -22%.
Screening CSc1ccc(-c2nc3cccc(C)n3c2Nc2ccc(Cl)cc2)cc1 returned DT40 TDP1 CPT 9.2µM*, DT40 TDP1 no CPT 7.3µM* and TDP1 inh 7%.
O=c1[nH]c(=O)c2ncn(C3OC(CO)C(O)C3O)c2[nH]1 (stereo not given) was read as DT40 TDP1 CPT 2%, DT40 TDP1 no CPT -5% and TDP1 inh 3%.
For S=C(NCCc1ccccc1)NCC(c1ccco1)N1CCCCC1 (stereo not given) the results were DT40 TDP1 CPT inconclusive, DT40 TDP1 no CPT 23µM*, RORg inh 10µM*, TDP1 inh 8% and VP16 counter inconclusive.
Screening CCCCNC(=O)C1CCCN(S(=O)(=O)c2c(C)noc2/C=C/c2cccs2)C1 (stereo not given) returned DT40 TDP1 CPT inconclusive, DT40 TDP1 no CPT 13µM*, RORg inh inconclusive and VP16 counter inconclusive.
